# Data: PubChem BioAssay (NCATS)
# Records with an inconclusive call do not appear. A call without a number means that no potency is given here. Activity calls are given as the source filed them. The call rests on the fitted dose curve; in most records, active means well fitted cell-killing curve with a large enough effect; inconclusive means small, poorly fitted or top-dose-only effect; inactive means flat fitted curve, though single readings scatter.
# Assay: G06 Cancer Cell Toxicity qHTS against the NCATS CANVASS Library (AID 1347368); further: nearly all actives have a fitted effect of over 60% in size
# Settings: G06 dog glioma cells, viability ATP luminescence, 72 h; series mostly up to 46.1 µM
# Excerpt: Natural products and their derivatives continue to be wellsprings of nascent therapeutic potential. However, many laboratories have limited resources for biological evaluation, leaving their previously isolated or synthesized compounds largely or completely untested. To address this issue, the Canvass library of natural products was assembled (https://tripod.nih.gov/canvass), in collaboration with academic and industry researchers, for quantitative high-throughput screening (qHTS) across a diverse set of cell-based and biochemical assays. The pure (>85% purity by liquid chromatography/mass spectrometry [LC/MS]) Canvass library of 346 natural products were submitted by 45 academic laboratories and companies around the world. We collected pure natural products to circumvent deconvolution and structure elucidation due to time and resource limitations. The library was formatted into 1536-well plates and evaluated in 50 qHTS (in an 11-pnt concentration series) bioassays with broad scope of disease-relevant mechanisms. The resulting data set from 50 different assays was then systematically analyzed to identify overall trends and specific natural products with interesting biological activities. Reported herein are the results of each individual qHTS and their corresponding assay protocol. This assay uses ATP (luminescence) content to measure the cytotoxiciy of compounds on G06 dog glioma cancer cell line. National Center for Advancing Translational Sciences (NCATS), Rockville, MD National Institute of Health (NIH), Bethesda, Maryland
# Cancer Cell Toxicity qHTS protocol: for cell lines G06, J3T, and SDT. 1. In a 1536 well, tissue culture treated white solid bottom plates (Corning 7494), 5 uL of G06 cell solution (final concentration of 500 cells / well) was dispensed using the Multidrop Combi dispenser (Thermo Fisher Scientific) into columns 2, 3, 5-48. 2. Control and compounds were pin transferred (~23 nL volume) to the assay plates via Wako Pin-tool (Wako Automation, Richmond VA) equipped with a 1536 pin head. The compounds were transferred to columns 5-48 resulting in a final concentration ranging from 0.17 nM to 103 uM. Dose response titration of Bortezomib was pin transferred into column (1mM; 1:2 dilution; 16 points) resulting to a final concentration range of 0.1 nM - 4.6 uM. 3. The assay plates were further incubated in the at 37C, 5% CO2, 95% Rh for 72 hr. 4. After incubation, 3 uL of CellTiterGlo reagent (Promega) was added to the assay plates (column 1-48, rows 1-32) and centrifuged for 15 sec at 1000 rpm to remove bubbles. 5. Luminescence signal was acquired via the ViewLux plate reader (PerkinElmer) using a clear emission filter, 2 sec exposure, and 1x binning settings.
# Potency means the concentration at half of the fitted maximal effect.
SMILES,Potency,outcome
C/C=C(/C)c1c(Cl)c(O)c(C)c2c1Oc1c(Cl)c(O)c(Cl)c(C)c1C(=O)O2,inactive,
CO/C=C/C(=O)c1cc2cnc3c(N)cc(=NC(=O)C(C)C)c([nH]1)c23,0.132 µM (active),
CC(C)=CCC[C@]1(C)[C@H]2CC(=O)[C@@]3(CO3)[C@@H]1C2,inactive,
CC(C)[C@@H]1CC(=O)c2coc3c2[C@H]1C[C@@H](C)C3=O,inactive,
C[C@@]12CCC[C@@](C)(C(=O)O)[C@H]1C[C@@H](O)[C@@]13C[C@@H](CC[C@@H]21)[C@](C)(O)C3,inactive,
C/C=C/C1C=CC2CC(C)CC(C)C2C1C(=O)CC(=O)NC(CO)C/C=C/CCCCC (stereo not given),1.32 µM (active),
COc1cc2ccc(=O)oc2c(O)c1O[C@@H]1O[C@H](CO)[C@@H](O)[C@H](O)[C@H]1O,8.12 µM (active),
C/C=C(/CO)C(=O)O[C@@H]1[C@H](O)[C@@H](C(=O)OC)O[C@@H]2C[C@H]3OC(n4cnc5c(N)ncnc54)[C@H](OC)[C@H]3O[C@@]12O (stereo not given in full),inactive,
CC(=O)O[C@H]1c2ccccc2-c2c3c(cc4c2[C@@H]1N(C(C)=O)CC4)OCO3,inactive,
CC(CCC[C@]1(C)C(=O)C=C[C@@]23C[C@]4(C)O[C@@H](C[C@@H]4[C@H]2O)C31)C(=O)O (stereo not given in full),inactive,
COc1ccc([C@@H]2CC(=O)c3c(cc(O)c(C/C=C(\C)CCC=C(C)C)c3O)O2)cc1,,inactive [at 9.19 µM]
CC(C)=CC[C@H]1C[C@@]2(CC=C(C)C)C(=O)[C@](CC=C(C)C)(C(=O)C(C(=O)c3ccccc3)=C2O)C1(C)C,20.9 µM (active),
C[C@@]12CCC[C@@](C)(C(=O)O)[C@H]1CC[C@@]13C[C@@H](CC[C@H]12)[C@](C)(O)C3,inactive,
CN1C(=O)C(=O)N2C(=C[C@]3(c4c[nH]c5ccccc45)c4ccccc4N[C@H]23)C1=O,inactive,
C=CC(CCCCC)C1C(=O)NC(=O)C1C(=O)C1C(/C=C/C)C=CC2CC(C(=O)O)CC(C)C21 (stereo not given),inactive,
C=C1CC[C@@H](Br)C(C)(C)[C@]12CC=C(C)C(=O)C2,inactive,
O=C1c2c(O)cc(O)cc2OC(c2ccc(O)cc2)C1O (stereo not given),inactive,
O=Cc1ccc2n1C[C@]1(OC2)O[C@H](CO)[C@@H](O)[C@@H]1O,inactive,
CC(C)=CCC[C@]12c3cc4c(cc3CC[C@@]1(C)[C@H](C)CC[C@@H]2O)[nH]c1ccccc14,inactive,
C/C(=C\CC[C@@H](C)[C@H]1CC[C@]2(C)C3=CCC4C(C)(C)[C@@H](O)C[C@@H](O)[C@]4(C)C3[C@H](O)C[C@@]12C)CO (stereo not given in full),inactive,

SMILES,Potency,outcome
C=C(Cl)[C@](Cl)(CBr)CC[C@@H](Br)C(C)(C)Cl,inactive,
COc1cc(C2OCC3C(c4ccc(O)c(OC)c4)OCC23)ccc1O (stereo not given),,inactive [at 9.19 µM]
CC(C)=CCCC(C)(O)[C@H]1CC=C(C)C(O)C1 (stereo not given in full),inactive,
C/C=C1/C2=CCCN3C(=O)O[C@H]([C@H]1O)[C@H]23,inactive,
C=C[C@@]1(C)CC[C@@H]([C@H](C)C(C)=O)O1,inactive,
COC12OC1(C13OC1(OC)C(=O)c1cc4cc(C)oc(=O)c4c(O)c1C3O)C(O)c1c(cc3cc(C)oc(=O)c3c1O)C2=O (stereo not given),inactive,
C[C@@]12CCC[C@@](C)(C(=O)OP(=O)(O)OC[C@H]3O[C@@H](n4cnc5c(N)ncnc54)[C@H](O)[C@@H]3O)[C@H]1C[C@@H](O)[C@@]13C[C@@H](CC[C@@H]21)[C@](C)(O)C3,14.8 µM (active),
C/C1=C/[C@@H](C)[C@H](O)C/C=C/CC/C=C/C(=O)O[C@@H]1[C@H](C)C(=O)CCCC1CC(=O)NC(=O)C1,4.69 µM (active),
CO[C@@H]1[C@H](O)[C@@H](C)O[C@@H](OC[C@@H]2C(C)OC(=O)/C=C/[C@H](C)C(O[C@@H]3O[C@H](C)CC4(OC(=O)O[C@@H]4C)C3O)[C@@H](C)CC(C)C(=O)/C=C/[C@H]3OC23)[C@@H]1OC (stereo not given in full),16.6 µM (active),
C[C@H](CCC(O)C(C)(O)CO)[C@@]1(O)CC[C@@]2(C)C3=C(CC[C@@]21C)[C@@]1(C)CCC(OC(=O)CCC(=O)O)C(C)(C)[C@@H]1CC3 (stereo not given in full),inactive,
C/C=C(/C)c1cc(O)c(C)c2c1Oc1cc(O)cc(C)c1C(=O)O2,inactive,
CO[C@H]1/C=C/CCCCC(=O)O[C@@H](/C(C)=C/[C@H](C)C(=O)C[C@H](O)CC2CC(=O)NC(=O)C2)[C@@H](C)C1,5.26 µM (active),
COc1cc([C@@H]2c3cc4c(cc3C[C@@]3(O[C@@H]5O[C@H](CO)[C@@H](O)[C@H](O)[C@H]5O)COC(=O)[C@H]23)OCO4)cc(OC)c1OC,0.0418 µM (active),
COc1c(O)cc(O)c2c(=O)cc(-c3ccccc3)oc12,inactive,
C[n+]1cc2cc(C(N)=O)[nH]c3c(=N)c(Cl)c(N)c1c23,5.26 µM (active),
[C-]#[N+][C@@]12C(=O)[C@@H]3[C@@H](O[C@@]4(C(=O)N(C)c5cccc1c54)C3(C)C)C(=O)[C@@]2(C)C=C,inactive,
CC(C)[C@]12CC[C@@]3(C)[C@H](C)CC[C@H](O)[C@@]3(CC1)c1cc3c(cc12)[nH]c1ccccc13,inactive,
O=C1CCC(=O)N(O)CCCCCNC(=O)CCC(=O)N(O)CCCCCNC(=O)CCC(=O)N(O)CCCCCN1,8.33 µM (active),
C=C1C[C@]23C=CC(=O)[C@@](C)(CCCC(C)C(=O)N[C@@H](CO)C(=O)O)[C@@H]2C[C@@H]1CC3 (stereo not given in full),inactive,
COc1ccc([C@@H]2c3cc4c(cc3C(=O)C(C)C2C)OCO4)cc1OC (stereo not given in full),inactive,
